According to PubChem BioAssay AID1159580 (chemical genetic matrix, 2015):
Where “and” joins values, the source holds several entries; their conditions need not be identical. Equal entries are not always repeated. The whole screen tested about 5,500 compounds, of which about 2,000 (36%) were called active. Roughly 18% stayed inconclusive and do not appear here. No stated cut-off is given here; in the data, active means normalized growth mostly below about 0.91 (no sharp cut-off); inconclusive means no clear call, values can overlap the other calls; inactive means mostly above about 0.92. The list shows a part of the results.

Experiment: chemical genetic growth profiling, strain panel (AID 1159580);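 further: tested at 20 µM; growth read once vehicle control cultures reached saturation at 30 °C; 1 = growth at the plate median or of vehicle wells; lower values mean less growth of the strain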
Conditions: S. cerevisiae deletion strains, growth OD

Measured: normalized growth

C=Cc1c2[nH]c(c1C)C=c1[nH]c(c(C)c1C=C)=CC1N=C(C=c3[nH]c(c(C)c3CCC(=O)O)=C2)C(CCC(=O)O)=C1C (configuration not stated)
inactive: locus YAL013W, strain DEP1, active compounds read low 0.975 | locus YAL021C, strain ccr4, active compounds read low 0.954 | locus YAL026C, strain drs2, active compounds read low 1.02 | locus YAL030W, strain snc1, active compounds read low 1.03 | locus YBL061C, strain skt5, active compounds read low 1.02 | locus YBR009C, strain hhf1, active compounds read low 1.02 | locus YBR021W, strain FUR4, active compounds read low 1.01 | locus YBR023C, strain chs3, active compounds read low 1.01 | locus YBR171W, strain sec66, active compounds read low 1.08 | locus YBR229C, strain ROT2, active compounds read low 0.961 | locus YBR231C, strain swc5, active compounds read low 1.02 | locus YBR279W, strain paf1, active compounds read low 1.01 | locus YCL011C, strain gbp2, active compounds read low 1.05 | locus YCL016C, strain dcc1, active compounds read low 1 | locus YCL029C, strain bik1, active compounds read low 0.979 | locus YCL061C, strain MRC1, active compounds read low 1.03 | locus YCL069W, strain vba3, active compounds read low 1.02 | locus YCR088W, strain abp1, active compounds read low 1.04 | locus YDL005C, strain med2, active compounds read low 1.01 | locus YDL035C, strain GPR1, active compounds read low 0.975 | locus YDL040C, strain nat1, active compounds read low 0.993 | locus YDL074C, strain BRE1, active compounds read low 0.988 | locus YDL101C, strain DUN1, active compounds read low 0.981 | locus YDL134C, strain PPH21, active compounds read low 0.988 | locus YDL185W, strain tfp1, active compounds read low 0.983 | locus YDL192W, strain arf1, active compounds read low 0.976 | locus YDR001C, strain nth1, active compounds read low 1.03 | locus YDR069C, strain doa4, active compounds read low 1.06 | locus YDR101C, strain arx1, active compounds read low 0.987 | locus YDR137W, strain rgp1, active compounds read low 1 | locus YDR150W, strain NUM1, active compounds read low 0.973 | locus YDR159W, strain sac3, active compounds read low 1.03 | locus YDR162C, strain NBP2, active compounds read low 0.96 | locus YDR195W, strain ref2 1.03 | locus YDR297W, strain sur2, active compounds read low 1.01 | locus YDR318W, strain mcm21, active compounds read low 0.989 | locus YDR334W, strain swr1, active compounds read low 1.04 | locus YDR335W, strain msn5, active compounds read low 1.01 | locus YDR388W, active compounds read low 0.999 | locus YDR392W, strain spt3, active compounds read low 0.909 | locus YDR502C, strain sam2, active compounds read low 0.952 | locus YEL003W, strain gim4, active compounds read low 1.05 | locus YEL037C, strain rad23, active compounds read low 1.02 | locus YEL061C, strain CIN8 (second series), active compounds read low 1.02 | locus YEL061C, strain CIN8, active compounds read low 0.986 | locus YER015W, strain faa2, active compounds read low 1.04 | locus YER016W, strain bim1, active compounds read low 1.02 | locus YER110C, active compounds read low 0.972 | locus YER111C, strain swi4, active compounds read low 1.03 | locus YER155C, strain BEM2 (second series), active compounds read low 1.07 | locus YER155C, strain BEM2, active compounds read low 1 | locus YER167W, strain BCK2, active compounds read low 0.982 | locus YFR010W, strain ubp6, active compounds read low 1.04 | locus YGL078C, strain dbp3, active compounds read low 1.02 | locus YGL086W, strain mad1, active compounds read low 0.938 | locus YGL167C, strain pmr1, active compounds read low 1.02 | locus YGL173C, strain kem1, active compounds read low 1.02 | locus YGL227W, strain vid30, active compounds read low 1.05 | locus YGL240W, strain doc1, active compounds read low 0.977 | locus YGL248W, strain PDE1, active compounds read low 0.995 | locus YGL253W, strain hxk2, active compounds read low 0.988 | locus YGR078C, strain PAC10, active compounds read low 0.994 | locus YGR135W, strain pre9, active compounds read low 0.961 | locus YGR229C, strain SMI1, active compounds read low 0.923 | locus YGR252W, strain gcn5, active compounds read low 1.05 | locus YHR013C, strain ard1, active compounds read low 0.975 | locus YHR027C, strain rpn1, active compounds read low 1.06 | locus YHR030C, strain SLT2, active compounds read low 1 and 1.03 | locus YHR079C, strain IRE1 (second series), active compounds read low 0.99 | locus YHR079C, strain IRE1, active compounds read low 1.07 | locus YHR094C, strain hxt1, active compounds read low 0.996 | locus YHR129C, strain ARP1, active compounds read low 0.995 | locus YHR142W, strain chs7, active compounds read low 0.975 | locus YHR200W, strain rpn10, active compounds read low 0.97 | locus YIL066C, strain RNR3, active compounds read low 0.982 | locus YIL073C, strain SPO22, active compounds read low 1.01 | locus YIL125W, strain kgd1, active compounds read low 1.02 | locus YIR030C, strain dcg1, active compounds read low 0.986 | locus YJL092W, strain hpr5, active compounds read low 1.02 | locus YJL095W, strain BCK1 (second series), active compounds read low 1.02 | locus YJL095W, strain BCK1, active compounds read low 1.02 and 1.01 | locus YJL115W, strain asf1, active compounds read low 1.02 | locus YJL129C, strain trk1, active compounds read low 1.04 | locus YJL134W, strain LCB3, active compounds read low 0.988 | locus YJL154C, strain vps35, active compounds read low 1.02 | locus YJL164C, strain tpk1, active compounds read low 0.968 | locus YJL166W, strain qcr8, active compounds read low 0.945 | locus YJL168C, strain set2, active compounds read low 0.996 | locus YJL187C, strain SWE1 (second series), active compounds read low 1 | locus YJL187C, strain SWE1, active compounds read low 1 | locus YJR043C, strain POL32, active compounds read low 0.962 | locus YJR066W, strain TOR1, active compounds read low 0.995
